Among the data in PubChem BioAssay (NCATS) are Potency values, retold here.

Inconclusive results are not listed. Where a call stands in place of a potency, no number is given. Active and inactive are the calls of the source. Calls follow the shape of the dose curve; as a rule, active = well fitted inhibition curve with a large enough effect; inconclusive = small, poorly fitted or top-dose-only effect; inactive = no such curve, though single readings can be large or run the other way.
Potency is read from the fitted curve at half-maximal effect.

The assay concerns Zika virus NS2B-NS3 protease (unlinked complex). The assay can be described thus: Primary screen GU Rhodamine qHTS for Zika virus inhibitors: Unlinked NS2B-NS3 protease assay (AID 1347159). Also: nearly all actives have a fitted effect of over 60% in size. The following applies: Recombinant ZIKV NS2B-NS3 protease, Rhodamine110 substrate fluorescence; series mostly up to 107 µM. The method in brief:
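Percent inhibition derives from the 15-min fluorescence change (ex 480, em 540 nm), normalized to no-enzyme and no-inhibitor wells. Reactions contained 25 nM NS2B-NS3 complex and 1.5 microM substrate in 10 mM Tris-HCl pH 8.0.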
In general terms: Quantitative high-throughput screening tests each substance at several concentrations.
As to `CC[N+]1(C/C2=C/CCCCCC2)CCC(NC(=O)C2c3cc(Cl)ccc3Oc3ccc(Cl)cc32)CC1` (stereo not given), the Potency result is “inactive”.

For the molecule `C=C1C(=O)O[C@@H]2C[C@@]3(C)C[C@@H](O)C[C@H](C)C3=C[C@H]12`, the Potency result is “inactive”.

With `CC(C)[C@@H](c1ccc(C(F)(F)F)cc1CN(Cc1cc(C(F)(F)F)cc(C(F)(F)F)c1)c1nnn(C)n1)N1CCC(C(=O)O)CC1`, the Potency is 3.16 µM (active).

On to `Cc1cccc(-c2[nH]ncc2-c2ccc(F)c(-c3cnn(CCO)c3)c2)n1`, for which the Potency entry is “inactive”.

With `N#Cc1cccc(C(=O)Nc2cc(-c3ccccc3)nn2-c2ccccc2)c1`, the Potency result is “inactive”.
